{
  "source": "PubChem BioAssay AID493168",
  "about": "(National Center for Advancing Translational Sciences (NCATS), 2011)",
  "note": "Inconclusive results are not listed. Where a call stands in place of a potency, no number is given. Activity calls are given as the source filed them. Calls follow the shape of the dose curve; as a rule, active = well fitted inhibition curve with a large enough effect; inconclusive = small, poorly fitted or top-dose-only effect, or effect the other way; inactive = flat fitted curve, though single readings scatter. Potency is read from the fitted curve at half-maximal effect.",
  "data": [
    {"target": "Ubiquitin carboxyl-terminal hydrolase 2 (Homo sapiens) (UniProt O75604)", "sequence (O75604 whole entry, looked up)": "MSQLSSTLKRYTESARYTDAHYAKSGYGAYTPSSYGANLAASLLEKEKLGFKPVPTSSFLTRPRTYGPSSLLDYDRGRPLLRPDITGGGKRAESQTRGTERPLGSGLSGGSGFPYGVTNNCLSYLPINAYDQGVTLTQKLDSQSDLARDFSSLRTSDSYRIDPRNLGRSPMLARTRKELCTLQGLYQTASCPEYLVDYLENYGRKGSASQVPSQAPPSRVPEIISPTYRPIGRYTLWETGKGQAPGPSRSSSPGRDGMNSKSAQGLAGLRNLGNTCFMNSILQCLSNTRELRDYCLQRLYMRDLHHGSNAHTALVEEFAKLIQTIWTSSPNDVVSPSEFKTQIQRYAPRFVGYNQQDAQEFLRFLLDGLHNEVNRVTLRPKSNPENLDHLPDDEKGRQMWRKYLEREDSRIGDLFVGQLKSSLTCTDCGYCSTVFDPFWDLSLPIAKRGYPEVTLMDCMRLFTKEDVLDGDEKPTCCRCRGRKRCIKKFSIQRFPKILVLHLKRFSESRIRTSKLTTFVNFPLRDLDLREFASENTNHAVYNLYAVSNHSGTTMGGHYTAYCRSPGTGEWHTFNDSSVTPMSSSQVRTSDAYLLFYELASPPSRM", "test": "Confirmation Assay for Inhibitors of Ubiquitin-specific Protease USP2a Using CHOP2 as the Reporter; also: nearly all actives have a fitted effect of over 55% in size", "details": "USP2 core, Ub-CHOP2 coupled reporter fluorescence; series mostly up to 38.3 µM", "outline": "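USP2 core (10 nM final) was preincubated with compound for 30 min at RT in Tris-HCl pH 8.0, CaCl2, beta-mercaptoethanol, CHAPS. Ub-CHOP2 and reporter substrate (25 nM final each) were added, and fluorescence (Ex 485/Em 531 nm) was read after 60 min.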", "values": [
      {"compound": "COc1ccc(C(=O)N/C(=C\\c2cccs2)C(=O)N2CCN(C)CC2)cc1OC", "Potency": "inactive"},
      {"compound": "NC(=O)CC(NC(=O)Cc1ccc(Br)cc1)c1ccc(N2CCC(Cc3ccccc3)CC2)c([N+](=O)[O-])c1", "note": "(stereo not given)", "Potency": "inactive"},
      {"compound": "CCOC(=O)c1sc(NC(=O)Nc2ccccc2)cc1C", "Potency": "inactive"},
      {"compound": "O=C(Nc1ccc(Nc2ccncc2)cc1)c1ccc(Nc2ccnc3ccc([N+](=O)[O-])cc23)cc1", "Potency": "7.36 µM (active)"},
      {"compound": "Cc1ccc(C2=[N+]([O-])C(C)N(O)C2(C)C)o1", "note": "(stereo not given)", "Potency": "inactive"},
      {"compound": "COc1cc2cc(CN(CCN3CCCC3)C(=O)Nc3ccc(F)cc3)c(=O)[nH]c2cc1OC", "Potency": "inactive"},
      {"compound": "CC1CCCC(N2CCN(C(=O)c3cccc(F)c3)CC2)C1", "note": "(stereo not given)", "Potency": "inactive"},
      {"compound": "N#CCC(=O)Nc1ccc(C(=O)OCC(=O)NCc2ccc3c(c2)OCO3)cc1", "Potency": "inactive"},
      {"compound": "Cc1ccc(C(=O)N(C)CC(=O)Nc2cccc(C)c2C)o1", "Potency": "inactive"},
      {"compound": "CCOc1ccc2[nH]c(=O)c(CN(Cc3nnnn3Cc3ccco3)C3CCCCC3)cc2c1", "Potency": "inactive"},
      {"compound": "Cc1ccc(/C=C/S(=O)(=O)N2CCC(C(=O)O)CC2)cc1", "Potency": "inactive"},
      {"compound": "C#CCOCCOCCOCCNc1nc(N2CCN(C(=O)CCCCCCCCCCNC(=O)Cn3cc(CCCCCN)nn3)CC2)nc(N2CCN(C(=O)CCCCCCCCCCNC(=O)[C@H]([C@@H](C)CC)n3cc(CCCCCN)nn3)CC2)n1", "Potency": "4.65 µM (active)"},
      {"compound": "COC(=O)c1c(O)c2c([nH]c1=O)CCCC2", "Potency": "inactive"},
      {"compound": "Cc1ccc(-c2c(C)n([O-])c3c([n+]2=O)CCC3)o1", "Potency": "inactive"},
      {"compound": "Cc1ccc(C(=O)COC(=O)CNC(=O)CN2C(=O)c3ccccc3C2=O)cc1", "Potency": "inactive"},
      {"compound": "CC1(C)CC(=O)C=C(NCc2cccs2)C1", "Potency": "inactive"},
      {"compound": "O=C(Nc1ccccc1)c1cc(Cl)nc2ccccc12", "Potency": "inactive"},
      {"compound": "O=C(O)c1cc(N2N=C(C(F)(F)F)/C(=C/C=C/c3ccco3)C2=O)ccc1Cl", "Potency": "5.85 µM (active)"},
      {"compound": "CN(C)S(=O)(=O)c1ccc(C(=O)NCCN=C2NS(=O)(=O)c3ccccc32)cc1", "Potency": "inactive"},
      {"compound": "Cc1ccc(N2CN=c3s/c(=C\\c4cccnc4)c(=O)n3C2)cc1", "Potency": "inactive"},
      {"compound": "CCCn1c(C)cc(C)c(C#N)c1=O", "Potency": "inactive"},
      {"compound": "CCC(C)NC(=O)CSC1=Nc2ccccc2C2=NC(c3ccccc3)C(=O)N12", "note": "(stereo not given)", "Potency": "inactive"},
      {"compound": "C/C(=N/NC(=O)c1cc2ccccc2cc1O)C1C(=O)c2ccccc2C1=O", "Potency": "5.85 µM (active)"},
      {"compound": "Cc1cc(SCC(=O)Nc2ccccc2)nc(C)n1", "Potency": "inactive"},
      {"compound": "O=C(NC12CC3CC(CC(C3)C1)C2)C1=COCCO1", "Potency": "inactive"},
      {"compound": "CCOc1ccc(CCn2c(-c3ccco3)nc3ccccc3c2=O)cc1OCC", "Potency": "inactive"},
      {"compound": "CCC(C)(C)n1nnnc1C(c1ccc(C)cc1)N1CCCC1", "note": "(stereo not given)", "Potency": "inactive"},
      {"compound": "CCC1SC2=NC(C)=C(C(=O)OCCOC)C(c3ccc(C(=O)OC)cc3)N2C1=O", "note": "(stereo not given)", "Potency": "inactive"},
      {"compound": "NC1=NC(=O)/C(=C/c2cccc(-c3ccc(S(N)(=O)=O)cc3)c2)S1", "Potency": "9.27 µM (active)"},
      {"compound": "COc1cccc(-c2csc3nnc(SCC(=O)NCc4cccs4)n23)c1", "Potency": "inactive"},
      {"compound": "CCc1cc2c(=O)c(-n3cnc4ccccc43)coc2cc1O", "Potency": "inactive"},
      {"compound": "Cc1ccccc1OCc1nc2ccccc2c(=O)n1N", "Potency": "inactive"},
      {"compound": "Cc1cc(NC(=O)COC(=O)CCCOc2ccc(Cl)cc2C)no1", "Potency": "inactive"},
      {"compound": "CC(=O)C1=C(O)C(=O)N(c2nnn(C)n2)C1c1cccs1", "note": "(stereo not given)", "Potency": "inactive"},
      {"compound": "Cc1cc(N2CCC(C(=O)NC3CC3)CC2)nc(-c2ccccc2)n1", "Potency": "inactive"},
      {"compound": "CC(C)OCCCNC(=O)c1c(N)n(/N=C/c2ccccn2)c2nc3ccccc3nc12", "Potency": "inactive"},
      {"compound": "Cc1ccc(NC(=O)c2cc3c(=O)oc4ccccc4c3s2)nc1", "Potency": "inactive"},
      {"compound": "CC(=O)N1CCCc2cc(S(=O)(=O)CCC(=O)N3CCN(c4cccc(C)c4)C(C)C3)ccc21", "note": "(stereo not given)", "Potency": "inactive"},
      {"compound": "Cc1ccc2[nH]c(=O)c(COC(=O)c3ccccn3)cc2c1", "Potency": "inactive"},
      {"compound": "CC[n+]1c(/C=C/N(C)c2ccccc2)n(-c2ccccc2)c2ccc(-c3nc4ccccc4s3)cc21", "Potency": "13.1 µM (active)"}
    ]}
  ]
}
